PL synth Enamine: blocks phospholipid synthesis in CHO cells, Enamine compounds; ZR-82 CHO cells, pyrene fatty acid UV survival, CellTiter Blue; peroxisome-deficient CHO-K1 mutant line; plus DGAT-1, DGAT-2 and ACAT inhibitors; calls only at 10 µM; 20,000 tested, 0.4% active; AID 1347385;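 active = cell survival signal 2 SD away from solvent-only control wells, confirmed on one or two retests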;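 also: 3 h compound exposure then viability read about one day after UV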
Each line names hits and unclear results; the compound was inactive in the other large screens. Shown is part of a subset that was picked to be rich in hits.

C[N+](C)(C)Cc1c(-c2ccc(Cl)cc2)nc2sccn12	none
CCOC(=O)c1c(C2CC2)csc1NC(=O)COC(=O)C12CC3CC(CC(O)(C3)C1)C2	none
Clc1ccc2nc(SCc3cn4cc(Cl)ccc4n3)[nH]c2c1	none
Cc1[nH]c2ccccc2c1N=Nc1ccc(F)cc1	PL synth Enamine active
Cc1ccc(NP(=O)(/C=C2\N(C)c3ccccc3C2(C)C)c2ccccc2)cc1C (stereo not given)	none
Cc1cc(-n2c(C)cc(-c3csc(N4CCN(C)CC4)n3)c2C)no1	none
Oc1ccc2ccccc2c1N=Nc1ncn[nH]1	none
O=C1Nc2ccccc2/C1=N\N=C\C1=C(N2CCOCC2)C(=C\c2ccccc2)/CC1	PL synth Enamine active
O=S(=O)(NC(=S)NC1CCCCC1)c1cccs1	none
CN1CCN(C)C1=NC(c1ccccc1)(c1ccccc1)c1ccccc1	none
Cc1cc(C(C)(C)C)cc(C)c1CSc1nc(=S)c2ccccc2[nH]1	none
Cc1nc(N)sc1N=Nc1ccc(Br)cc1	PL synth Enamine active
O=[N+]([O-])c1ccc(N2CCNCC2)c(S(=O)(=O)N2CCOCC2)c1	none
O=C(CSc1nnc(NC2CC2)s1)NCC1CCCO1 (stereo not given)	none
c1cc2c(cc1-c1csc(N3CCOCC3)n1)OCCO2	none
Nc1[nH]c(=O)[nH]c(=O)c1N=Nc1ccc2c(c1)OCCO2	none
C(=N\Nc1ccc(N2CCOCC2)nn1)/C1=C(N2CCOCC2)C(=C/c2ccccc2)/CC1	none
CN=c1scc(-c2ccc(OC(F)F)cc2)n1/N=C(\C)c1ccc(O)cc1O	PL synth Enamine active
CCOC(=O)Cc1c(C)nc(=O)[nH]c1C	none
Cc1nn(-c2ccccc2)c(N)c1N=Nc1ccc2ccccc2c1	none
NC(=O)N1CCC(C(=O)O)CC1	none
COCCn1c(O)c(C(C)=Nc2ccnn2C(C)C)c(=O)[nH]c1=S	none
Oc1ccc(N=Nc2ccc3c(c2)OCCO3)c2ncccc12	none
Cc1cc(C(C)(C)C)cc(C)c1CSc1ncnc2ccccc12	none
CN=c1scc(-c2ccc(OC(F)F)cc2)n1/N=C/c1cc(OC)c(O)c(OC)c1	none
O=C1CCCC(O)=C1N=Nc1ccc2c(c1)OCO2	none
CCN(CC)P(/C=C1/N(C)c2ccccc2C1(C)C)(=Nc1ccc(C)cc1C)c1ccccc1 (stereo not given)	PL synth Enamine active
Cc1ccc(C)c(OCCn2c(C(C)(C)C)nc3ccccc32)c1	none
O=S1(=O)CC/C(=N/Nc2ccc(Cl)cc2)c2cc(F)ccc21	PL synth Enamine active
CCOC(=O)c1c(N=CN(C)C)sc(C(=O)OC)c1C	none
C=CCNC(=S)N/N=C1\CCS(=O)(=O)c2ccccc21	none
Cc1sc2ncnc(NCc3nnc4c(Cl)cc(C(F)(F)F)cn34)c2c1C	none
C(=C\c1cn(-c2ccccc2)nc1-c1cc2ccccc2o1)/c1nc2ccccc2s1	PL synth Enamine active
Cn1/c(=N/N=C/c2cn(-c3ccccc3)nc2-c2cc3ccccc3o2)sc2ccccc21	none
Fc1cccc(Cl)c1/C=N/Nc1ncc(Cl)cc1Cl	none
O=[N+]([O-])c1ccc(N2CCN(CCO)CC2)cc1SCCO	none
CC1CCc2c(sc3nc(CN4CCOCC4)nc(SCc4cc(=O)n5ccsc5n4)c23)C1 (stereo not given)	none
Cc1[nH]c2ccccc2c1N=Nc1ccc2c(c1)OCO2	PL synth Enamine active
C=CCNC(=S)Nc1nccs1	none
Brc1ccccc1-c1nnc(CSc2nnc(-c3ccc4c(c3)OCO4)o2)o1	none
CN(/C=C/C=[N+](C)c1ccccc1)c1ccccc1	none
Cc1cc(C(=O)NNC(=O)CCC(=O)c2cccs2)c(C)o1	none
Cc1[nH]c2ccccc2c1N=Nc1cccnc1	none
O=[N+]([O-])c1ccc2c3c(ccc([N+](=O)[O-])c13)CC2	none
COc1ccc(OC)c2c1CN(c1ccnc(N3Cc4c(OC)ccc(OC)c4C(O)C3)n1)CC2O (stereo not given)	none
Nc1nc(-c2ccccc2)c(N=Nc2ccc3c(c2)OCCO3)s1	PL synth Enamine active
O=C1OC(c2ccccc2)=N/C1=C\c1cc(Cl)c2c(c1)OCCO2	none
c1ccc2sc(NN=C3CCCCCC3)nc2c1	none
Nc1nc(-c2ccccc2)c(N=Nc2ccc3c(c2)OCO3)s1	PL synth Enamine active
Clc1ccccc1NN=C1c2ccccc2-c2ccccc21	none
CCNC(=S)N/N=C(\C)c1cccs1	none
CN(C)c1ccc(N=Nc2ccc(SC(F)(F)F)cc2[N+](=O)[O-])cc1	none
CN1/C(=C\P(=Nc2cccc3ccccc23)(Oc2cccc3ccccc23)c2ccccc2)C(C)(C)c2ccccc21 (stereo not given)	none
CN1CC(=O)N(c2ccc(Cl)c(Cl)c2)C1=S	none
Cc1cnc(NC(=O)c2ccc(=O)n(C)n2)s1	none
O=[N+]([O-])c1ccc(N=Nc2ccc(N(CCO)CC(F)(F)C(F)F)cc2)c(Cl)c1	PL synth Enamine active
Clc1ccc(NN=C2c3ccccc3-c3ccccc32)cc1Cl	none
Cc1sc2ncn(NC(=S)NCCCN(C)C)c(=O)c2c1C	none
O=[N+]([O-])c1ccc(N2CCNCC2)cc1NC1C2CC3CC(C2)CC1C3 (stereo not given)	PL synth Enamine active
C=CCSc1nc2cc(S(N)(=O)=O)ccc2n1CC	none
Cc1[nH]c2ccccc2c1N=Nc1ccccc1F	none
Oc1ccc2ccccc2c1N=Nc1ccc2c(c1)OCCO2	PL synth Enamine active
Oc1ccc(/C=N/N=C/C2=C(N3CCOCC3)C(=C\c3ccccc3)/CC2)c(O)c1	none
O=C(C[n+]1cccc(O)c1)c1ccc(OC(F)F)cc1	none
CCN(CC)c1ccc2c(c1)OC(=O)N(c1ccc(Cl)c(Cl)c1)P2(=Nc1ccc([N+](=O)[O-])cc1)N(CC)CC (stereo not given)	none
CCOC(=O)c1sc(N=Nc2c(O)[nH]c(=S)[nH]c2=O)c(C(=O)OCC)c1C	none
c1ccc(-c2nnc(-c3ccc4c(c3)OCO4)nc2-c2ccccc2)cc1	none
O=S1(=O)CC/C(=N/Nc2nc3ccccc3s2)c2cc(F)ccc21	PL synth Enamine active
C(=N\N(c1ccccc1)c1ccccc1)/c1cn(-c2ccccc2)nc1-c1cc2ccccc2o1	none
O=C(N=Nc1c(O)[nH]c2ccc(Br)cc12)c1nc2ccccc2c(=O)[nH]1	none
NC(c1ccccc1)c1cc2ccccc2o1 (stereo not given)	none
Cc1nn(-c2ccccc2)c(N)c1N=Nc1ccccc1OC(F)F	PL synth Enamine active
CCN(CC)S(=O)(=O)c1ccc(N=Nc2sc(N)nc2C)cc1	none
CCOC(=O)c1sc(N=Nc2[nH]c(C)c(C(=O)OCC)c2C)c(C(=O)OCC)c1C	PL synth Enamine active
Cc1nc(N)sc1C	none
O=S(=O)(c1ccc(N2CN(S(=O)(=O)c3ccccc3)c3nc4ccccc4nc32)cc1)N1CCCC1	none
O=S(=O)(C1=Cc2ccccc2CC1)N1CCN(S(=O)(=O)c2ccc3c(c2)OCCCO3)CC1	none
Oc1c(N=Nc2ccc3c(c2)OCO3)sc2ccccc12	none
NC(=O)N/N=C1\CCS(=O)(=O)c2ccc(F)cc21	none
CS(=O)(=O)NCCCCCC(=O)O	none
Clc1cccc(NN=C2c3ccccc3-c3ccccc32)c1	PL synth Enamine active
CC(NC(=O)COC(=O)C1CC1)C12CC3CC(CC(C3)C1)C2 (stereo not given)	none
COc1ccc(OC)c(N=Nc2c(C)nn(-c3ccccc3)c2N)c1	none
CN=c1scc(-c2ccc(F)cc2)n1/N=C(\C)c1ccc(O)cc1O	none
c1ccc2c(c1)CC/C(=N\Nc1nc3ccccc3s1)C2	none
Cc1[nH]c2ccccc2c1N=Nc1c(C)n(C)n(-c2ccccc2)c1=O	none
O=c1c2ccccc2nnn1CSc1nc2ccccc2c(=O)n1-c1ccc(F)cc1	none
Cc1cc(C(C)(C)C)cc(C)c1C[n+]1ccc2ccccc2c1	PL synth Enamine active
C/C(=N\NC(=S)NC1CCCCC1)c1cccs1	PL synth Enamine active

Source: PubChem
